Source: PubChem BioAssay
Sampled rows, rich in hits. Any-hit rate of the full collection: about 3.5%.
Pf apPOL block: Pf-apPOL DNA polymerase inhibition; actives 0.25% (n = 210,000); inhibition, % at 10 µM; Recombinant Pf-apPOL, molecular beacon fluorescence, 1.5 h
mHTT-CaM PPI inh: inhibitors of human mutant huntingtin-calmodulin interaction | P42858 | AlphaScreen His-mHTT/GST-CaM binding, luminescence | inhibition, % at 15 µM | actives 3.6% (n = 190,000) | AID 1671202
Target sequence (P42858 whole entry, looked up, change not shown): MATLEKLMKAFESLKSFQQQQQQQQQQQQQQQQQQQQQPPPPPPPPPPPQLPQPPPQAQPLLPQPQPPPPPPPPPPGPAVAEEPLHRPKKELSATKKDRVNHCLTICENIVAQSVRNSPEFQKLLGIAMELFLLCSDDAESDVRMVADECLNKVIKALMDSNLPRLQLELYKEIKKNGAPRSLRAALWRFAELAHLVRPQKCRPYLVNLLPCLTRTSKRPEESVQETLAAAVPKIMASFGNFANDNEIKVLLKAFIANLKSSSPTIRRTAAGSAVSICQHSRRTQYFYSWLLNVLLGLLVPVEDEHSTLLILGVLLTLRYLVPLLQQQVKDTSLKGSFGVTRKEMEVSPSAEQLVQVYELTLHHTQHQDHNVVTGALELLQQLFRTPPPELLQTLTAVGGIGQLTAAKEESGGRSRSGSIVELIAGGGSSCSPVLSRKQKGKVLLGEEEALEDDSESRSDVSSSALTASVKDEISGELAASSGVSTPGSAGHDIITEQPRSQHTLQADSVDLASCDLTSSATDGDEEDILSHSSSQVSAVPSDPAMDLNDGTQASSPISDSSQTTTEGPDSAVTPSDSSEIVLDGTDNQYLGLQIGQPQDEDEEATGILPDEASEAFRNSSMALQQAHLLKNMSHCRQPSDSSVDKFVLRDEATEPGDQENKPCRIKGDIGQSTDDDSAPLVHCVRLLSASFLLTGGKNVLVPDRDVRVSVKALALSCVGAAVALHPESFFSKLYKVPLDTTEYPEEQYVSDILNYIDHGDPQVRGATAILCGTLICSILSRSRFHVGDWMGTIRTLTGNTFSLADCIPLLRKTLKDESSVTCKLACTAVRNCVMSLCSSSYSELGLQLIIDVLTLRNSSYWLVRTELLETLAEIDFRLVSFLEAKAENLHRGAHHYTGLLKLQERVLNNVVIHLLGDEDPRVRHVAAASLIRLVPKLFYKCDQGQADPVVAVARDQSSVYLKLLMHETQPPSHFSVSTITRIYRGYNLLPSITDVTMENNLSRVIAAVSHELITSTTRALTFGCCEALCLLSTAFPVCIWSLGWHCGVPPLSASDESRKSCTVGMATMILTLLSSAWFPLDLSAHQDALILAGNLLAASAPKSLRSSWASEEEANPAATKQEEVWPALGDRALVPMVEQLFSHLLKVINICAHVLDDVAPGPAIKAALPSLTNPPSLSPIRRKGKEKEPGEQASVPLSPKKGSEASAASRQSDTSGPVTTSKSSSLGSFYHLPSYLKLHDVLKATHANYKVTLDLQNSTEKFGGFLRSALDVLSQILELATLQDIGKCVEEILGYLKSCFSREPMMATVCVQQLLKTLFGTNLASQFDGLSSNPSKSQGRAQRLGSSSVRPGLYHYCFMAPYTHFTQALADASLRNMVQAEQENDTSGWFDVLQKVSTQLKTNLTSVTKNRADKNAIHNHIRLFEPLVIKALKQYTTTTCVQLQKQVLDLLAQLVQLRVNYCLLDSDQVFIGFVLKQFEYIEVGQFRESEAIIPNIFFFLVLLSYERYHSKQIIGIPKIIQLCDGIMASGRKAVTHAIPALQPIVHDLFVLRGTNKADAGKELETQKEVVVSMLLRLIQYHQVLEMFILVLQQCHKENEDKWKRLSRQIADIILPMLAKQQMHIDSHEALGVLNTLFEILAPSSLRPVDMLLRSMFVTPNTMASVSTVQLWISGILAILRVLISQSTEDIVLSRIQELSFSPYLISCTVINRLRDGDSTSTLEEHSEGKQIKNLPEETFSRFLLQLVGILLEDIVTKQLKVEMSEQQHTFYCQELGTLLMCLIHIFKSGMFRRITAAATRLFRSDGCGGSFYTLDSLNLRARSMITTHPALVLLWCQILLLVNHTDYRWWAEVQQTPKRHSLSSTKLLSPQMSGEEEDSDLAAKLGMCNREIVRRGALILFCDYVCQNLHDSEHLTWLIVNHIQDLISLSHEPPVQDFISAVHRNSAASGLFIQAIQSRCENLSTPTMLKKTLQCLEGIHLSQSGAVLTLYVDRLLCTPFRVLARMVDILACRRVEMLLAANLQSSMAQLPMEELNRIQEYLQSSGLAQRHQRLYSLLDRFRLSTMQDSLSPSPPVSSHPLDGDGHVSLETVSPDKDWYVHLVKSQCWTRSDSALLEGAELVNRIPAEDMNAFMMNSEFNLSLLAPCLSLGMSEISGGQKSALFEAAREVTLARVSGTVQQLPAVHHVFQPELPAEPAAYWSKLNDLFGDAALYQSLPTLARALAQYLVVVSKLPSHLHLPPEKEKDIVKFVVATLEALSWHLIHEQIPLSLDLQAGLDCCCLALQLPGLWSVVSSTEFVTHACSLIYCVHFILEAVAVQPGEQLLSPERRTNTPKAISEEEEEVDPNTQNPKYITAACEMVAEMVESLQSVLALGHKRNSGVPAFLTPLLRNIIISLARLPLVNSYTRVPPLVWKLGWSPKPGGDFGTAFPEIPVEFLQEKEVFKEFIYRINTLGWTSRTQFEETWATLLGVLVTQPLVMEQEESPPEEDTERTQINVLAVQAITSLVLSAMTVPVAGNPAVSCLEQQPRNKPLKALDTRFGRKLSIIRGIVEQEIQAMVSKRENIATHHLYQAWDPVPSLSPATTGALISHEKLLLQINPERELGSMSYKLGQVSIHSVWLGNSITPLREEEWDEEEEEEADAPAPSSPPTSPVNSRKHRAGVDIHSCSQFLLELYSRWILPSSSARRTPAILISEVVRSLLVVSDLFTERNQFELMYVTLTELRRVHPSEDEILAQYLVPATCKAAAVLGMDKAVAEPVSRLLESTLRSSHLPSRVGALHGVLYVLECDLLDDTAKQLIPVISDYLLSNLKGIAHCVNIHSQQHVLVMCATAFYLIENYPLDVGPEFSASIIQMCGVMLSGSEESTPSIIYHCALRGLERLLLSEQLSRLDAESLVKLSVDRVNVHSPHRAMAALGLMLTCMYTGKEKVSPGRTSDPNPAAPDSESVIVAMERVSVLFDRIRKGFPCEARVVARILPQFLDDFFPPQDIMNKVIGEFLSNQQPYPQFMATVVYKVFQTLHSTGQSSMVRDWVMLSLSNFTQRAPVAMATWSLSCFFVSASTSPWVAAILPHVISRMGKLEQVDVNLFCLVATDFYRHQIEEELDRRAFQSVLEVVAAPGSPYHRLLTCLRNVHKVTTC
A number is an active result; i = inactive; nt = no result given. Rule as the data show it: active = inhibition above about 50%; inactive = the rest.

SMILES	Pf apPOL block	mHTT-CaM PPI inh
COc1cc(C=C2Oc3cc(OS(C)(=O)=O)cc(C)c3C2=O)cc(OC)c1OC	i	i
CC(C)S(=O)(=O)N1CC(CN(C)C)C2(CCOCC2)C1 (centres undefined)	i	i
c1ccc(OCCC2CCNCC2)cc1	i	i
CC(C)NC(=O)N1CCCC(c2cccc(C(=O)NCC3CCCCC3)c2)C1 (centres undefined)	i	i
O=C(c1cccn2c(=O)c3cc(Cl)ccc3nc12)N1CCN(c2ccc(Cl)cc2)CC1	i	i
CC(=O)Nc1cc(-c2nc3ccccc3s2)ccc1Cl	i	i
Cc1ccc2nc(SCC(=O)Nc3cccc(C(F)(F)F)c3)[nH]c2c1	i	i
CC1=C(Br)C(=O)c2ccccc2C1=O	i	i
O=C(CCC(=O)N1CC2CCCN2c2ccccc21)NCCc1ccc(Cl)cc1 (centres undefined)	i	75
CCCN(CC1CC1)c1cc2c(c3c1ccn3C)C1CCC2O1 (centres undefined)	i	i
O=C(NCC1CCCO1)c1cc2n(n1)C(C(F)(F)F)CC(c1ccc(Cl)c(Cl)c1)N2 (centres undefined)	i	54
O=C1N(Cc2cc(=O)n3ccccc3n2)c2ccccc2C12OCCCO2	i	52
COc1cccc(C(=O)N2CCc3c(c(COCc4ccc(Cl)cc4)nn3C)C2)c1	i	i
Cc1ccc2c(c1)/C(=C/c1nc3ccccc3c(=O)n1C)C(=O)N2	i	i
COc1ccc(C2c3sc(=O)[nH]c3SC3C4CCC(C4)C23)cc1 (centres undefined)	i	i
COC(=O)c1ccc(C(=O)Nc2nnc(-c3ccn(C(C)C)n3)o2)cc1	i	65
CS(=O)(=O)N1CCC(C(=O)Nc2nnc(-c3ccc4c(c3)OCCO4)o2)CC1	i	i
COc1cccc(C2CC(c3ccc(Cl)cc3Cl)n3nc(N)nc3N2)c1 (centres undefined)	i	52
COc1ccc(S(=O)(=O)N(CCO)CCO)cc1C(=O)O	i	i
NC(=O)CNC(=O)C1CCCc2c1[nH]c1ccc(Cl)cc21 (centres undefined)	i	i
COc1ccccc1-c1c(Cc2ccccc2)[nH]n2c(=O)cc(-c3ccccc3)nc12	i	67
C#CCOc1c(Cl)cc(/C=C2\C(=O)ON=C2C)cc1OCC	i	i
O=C1CC(=Nc2ccc(Br)cc2)NN1c1ccccc1	i	77
COc1ccc(-c2ccc(CN3C(C(C)C)C(=O)N(Cc4cn(CCC5OCCO5)nn4)CCS3(=O)=O)cc2)cc1OC (centres undefined)	i	i
COc1ccc(CC(=O)c2ccc(O)c(CN3CCCCC3C)c2O)cc1OC (centres undefined)	i	i
SMILES	Pf apPOL block	mHTT-CaM PPI inh
O=C(C=Cc1cccs1)Nc1ccc(N2CCOCC2)c(C(=O)O)c1	i	nt
O=C(C1CC1)N1CCN(Cc2noc(-c3cccc4ccccc34)n2)CC1	i	i
COc1cc(OC)c2ccc(=O)oc2c1C(CC(=O)N1CCCCC1)c1ccc2c(c1)OCO2 (centres undefined)	i	i
Cc1cc(NC(=O)c2ccccc2)ccc1NC(=O)c1ccccc1	i	i
COc1ccccc1C(=O)N1CCCN(c2cc(-c3ccccc3)[nH]n2)CC1	i	57
CCNC(=O)c1cncc(-c2ccc(F)cc2F)c1	i	i
O=C(Nc1ccc(Cl)c(Cl)c1)c1ccc(F)c(S(=O)(=O)NCc2ccco2)c1	i	64
Cn1cccc1C1CC(c2ccc(F)cc2)=NN1C(=O)CN1CCCCC1 (centres undefined)	i	70
CN(Cc1ccccc1)C(=O)c1cc2c(n1C)CCN(Cc1cccc(F)c1)C2	i	58.9
Cn1cccc1C(CNC(=O)c1ccc(F)cc1F)N1CCc2ccccc2C1 (centres undefined)	i	i
CC(C)(C)NC(=O)Cn1cc2c(n1)CCCCCC2	i	i
Fc1ccc([C@@H]2Nc3c(F)cccc3[C@@H]3C=CC[C@@H]32)cc1	nt	i
CC(C)CC1C(=O)N(Cc2cn(Cc3ccco3)nn2)CCS(=O)(=O)N1Cc1ccc(-c2cccc(CO)c2)cc1 (centres undefined)	i	59
CC1=NN(c2cccc(C(=O)O)c2)C(=O)/C1=C/c1ccc(-c2cc(Cl)ccc2Cl)o1	i	i
CN(Cc1ccccc1)C(=O)c1cc2n(n1)C(C(F)(F)F)CC(c1ccccc1)N2 (centres undefined)	i	53.0
N#CCC[C@@H]1CC[C@]2(CCCN(C(=O)c3ccccc3)C2)O1	i	i
O=C(c1ccccc1)N1CCc2c(nc3cc(-c4ccccc4)[nH]n3c2=O)C1	51	i
COc1cc(Br)c(CNc2cc(C)ccc2C)cc1OC	i	i
COc1cccc(C(=O)C=C2NC(=O)CS2)c1	i	nt
Cc1nc2c(C(=O)NC3CC3)cnn2c(C)c1Cc1ccccc1Cl	i	58
Cn1nc(-c2ccccc2)cc1C(=O)NCCn1nc(-c2ccc(Cl)cc2)ccc1=O	i	i
CCOc1cc(/C=C2\C(=O)Nc3ccc(Br)cc32)cc(Br)c1OCC	i	i
COc1ccccc1CC(=O)N1CCN(c2ccccn2)CC1	i	i
Fc1ccc2c(c1)[C@@H]1C=CC[C@@H]1[C@H](c1ccccc1Cl)N2	nt	i
COc1ccc(NC(=O)CN(c2ccc(C)cc2)S(=O)(=O)c2ccc(F)cc2)cc1OC	89.7	i
SMILES	Pf apPOL block	mHTT-CaM PPI inh
O=C(c1cc(F)cc(F)c1)N1CCC(n2c(-c3ccco3)nc3cccnc32)C1 (centres undefined)	i	i
Cc1ccc(CNS(=O)(=O)c2ccc(F)c(C(=O)Nc3ccc(Cl)cc3F)c2)cc1	i	i
CCc1nc2ccc(-c3noc(-c4ccsc4)n3)cc2n1CC	i	i
CCn1nccc1C(=O)N1CCC(n2c(-c3ccsc3)nc3cccnc32)C1 (centres undefined)	i	i
COc1ccc(C2C3=C(Nc4ncnn42)c2ccccc2OC3c2ccccc2Cl)cc1OC (centres undefined)	i	70
COc1ccc(Cl)cc1NC(=O)Cn1nc(C)c([N+](=O)[O-])c1C	i	i
CC(C)CCNC(=O)C1(C)CCC(=O)N1CCN1CCN(C)CC1 (centres undefined)	i	i
O=C(NCCOc1ccc(-c2ccccn2)nn1)c1ccco1	i	100
CCNC(=O)NC1CCN(c2cc(C)cc(C)c2)C1=O (centres undefined)	i	i
Clc1ccc(CN2CCc3nc(Nc4ccc5c(c4)OCO5)ncc3C2)cc1	i	i
COc1ccc(C2=NC3(CCCCC3)N(CC(=O)Nc3ccc(F)c(Cl)c3)C2=O)cc1	i	100
COc1ccc(-c2nc3cccnc3n2C2CCN(C(=O)c3cccc(F)c3)C2)cc1 (centres undefined)	i	i
c1ccc(CNCc2cnc[nH]2)cc1	i	93.8
CSc1ccc(CNC(=O)C2CCN(c3cncnc3N3CCCCC3)CC2)cc1	i	i
Cc1ccc(Sc2nccnc2N2CCC(C(=O)NCCN3CCCC3)CC2)cc1	i	i
N#CC1=C(N)SC(N)=C(C#N)C1c1ccc(Cl)cc1Cl	i	i
Cc1cccc(N(CC(=O)Nc2ccc(F)cc2)S(=O)(=O)c2ccccc2)c1C	i	100.2
CCCn1cc2c3c(cccc31)CN(C(=O)COc1ccccc1)CC2	i	50
COc1ccc(CNc2cc([N+](=O)[O-])ccc2OC)cc1	i	i
Cc1ccc(S(=O)(=O)N(C)c2ccc(N)cc2)cc1	i	i
